High-throughput results deposited in PubChem by several laboratories.
Rows were chosen to be rich in hits. Some 27% of all compounds tested hit in one or more screens of this group.
CYP2C9 activ: increases human cytochrome P450 2C9 activity; P11712; recombinant CYP2C9, luciferin-H conversion, luminescence; hits give high values; factor 1 = untreated enzyme, 0 = blocked; activation factor at 5 µM; hit rate 1.4% among 96,000;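 active means activation factor of 2 or more for CYP2C9 at a 5 µM dose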;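 further: 0 = sulfaphenazole-blocked wells and 1 = vehicle-only wells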
CYP2C19 activ: activators of human cytochrome P450 2C19. P33261. recombinant CYP2C19, luciferin-H EGE luminescence; hits give high values; 0 = fully inhibited enzyme, 1 = untreated enzyme. activation factor at 5 µM. 96,000 tested, under 10 active. AID 1025;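 active means activation factor of at least 2 at 5 µM in the primary screen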;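 further: 0 = wells with 2.5 mM tranylcypromine and 1 = vehicle-only wells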
Target sequence (P33261 whole entry, looked up): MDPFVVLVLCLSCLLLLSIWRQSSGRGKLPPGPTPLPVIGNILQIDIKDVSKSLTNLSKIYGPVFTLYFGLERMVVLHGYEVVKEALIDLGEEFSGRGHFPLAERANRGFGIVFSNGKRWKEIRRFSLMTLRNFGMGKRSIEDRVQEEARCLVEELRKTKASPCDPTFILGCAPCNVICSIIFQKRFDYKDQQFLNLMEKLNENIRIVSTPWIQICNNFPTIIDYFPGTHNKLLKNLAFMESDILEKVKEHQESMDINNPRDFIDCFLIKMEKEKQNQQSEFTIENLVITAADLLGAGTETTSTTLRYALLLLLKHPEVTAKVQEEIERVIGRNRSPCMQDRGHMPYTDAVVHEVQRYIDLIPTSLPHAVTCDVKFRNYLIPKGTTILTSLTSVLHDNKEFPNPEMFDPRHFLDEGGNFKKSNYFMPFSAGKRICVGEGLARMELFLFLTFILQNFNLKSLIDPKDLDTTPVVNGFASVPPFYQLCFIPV
CYP2C9 inhib: human CYP2C9 inhibition; P11712; CYP2C9 Supersomes, luciferin-H conversion, luminescence; hit rate 20% among 96,000; inhibition, % at 5 µM;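 active means blocking of liver enzyme CYP2C9 beyond about 50% at 5 µM, limit read from the data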
sEH act: increases human soluble epoxide hydrolase activity; P34913; purified human sEH enzymatic activity, activator screen; activation, % at 2 µM; hit rate 0.04% among 91,000; AID 717; in the data active means activation above about 37%
sEH inh: soluble epoxide hydrolase (human) inhibition. P34913. recombinant human sEH enzymatic activity assay. inhibition, % at 2 µM. hit rate 0.34% among 91,000. AID 707; in the data active means inhibition above about 80%
CYP2C19 inhib: human CYP2C19 inhibition. inhibition, % at 5 µM. CYP2C19 Supersomes, luciferin-H EGE luminescence, 30 min. P33261. AID 778. hit rate 21% among 96,000;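 active means CYP2C19 inhibition above a set limit at 5 µM in the primary screen, cut at about 50% in these data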;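 further: plate controls were negative control wells for no effect and 2.5 mM tranylcypromine positive control for full effect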
* = called active by the depositor; . = not tested or not shown.

SMILES | CYP2C9 activ | CYP2C19 activ | CYP2C9 inhib | sEH act | sEH inh | CYP2C19 inhib
Cc1ccc(CNC(=O)CC2C(=O)Nc3c2c(=O)n(C)c(=O)n3Cc2ccccc2)cc1 (configuration not stated) | 0.8 | 1 | 22 | -2 | 2 | 0
Cc1ccc(O)c(-c2cc(C(F)(F)C(F)F)[nH]n2)c1 | 0.2 | 0.2 | 83* | 10 | -9 | 84*
COc1ccc(C(=O)Cc2ccc(OC)c(OC)c2)c(OC)c1 | 0.9 | 0 | 9 | 7 | -4 | 99*
COc1cc(OC)c(NC(=O)CCNS(=O)(=O)c2cc(Br)cnc2N)cc1Cl | 0.1 | 0.6 | 94* | 10 | -13 | 36
COc1cccc(Cn2cccc(NC(=O)Nc3ccc(C#N)cc3)c2=O)c1 | 1 | 0.9 | 2 | -1 | 3 | 6
CC(C)C(=O)Nc1nc(-c2ccccc2)ns1 | . | . | . | 6 | -3 | .
CN(Cc1ccccc1)Cc1nc2c([nH]1)c(=O)[nH]c(=O)n2C | 1.2 | 1.1 | -25 | . | . | -14
Cc1ccc2c(c1)N(CC(=O)NCCc1c[nH]c3ccccc13)C(=O)CO2 | 0.7 | 0.1 | 27 | -7 | 6 | 93*
COc1ccccc1N(CC(=O)NCCc1ccccc1)S(C)(=O)=O | 0.8 | 0.6 | 18 | -6 | 4 | 38
CC1=C(C(=O)Nc2ccccc2)C(c2ccc(C)o2)n2c(s/c(=C\c3ccco3)c2=O)=N1 (configuration not stated) | 0.1 | 0.3 | 85* | -23 | 24 | 69*
CCN1CCn2c3c(c4cc(C)ccc42)CCCC31 (configuration not stated) | 0.5 | 0.5 | 52* | -1 | 1 | 54*
CCN(CC)S(=O)(=O)c1ccc(NS(=O)(=O)c2ccc(C)c(C)c2)cc1 | 0 | 0 | 99* | -18 | 18 | 98*
O=C(CCCN1C(=O)c2ccccc2C1=O)Oc1ccc(F)cc1 | 0.9 | 0.3 | 6 | -13 | 8 | 65*
Cc1cccc2cc3c(nc12)SC(=NCC1CCCO1)N(Cc1ccco1)C3 (configuration not stated) | 0.4 | 0.8 | 57* | -11 | 8 | 23
CC(NC(=O)c1ccco1)C(c1cccs1)N1CCN(c2ccccc2)CC1 (configuration not stated) | 0.7 | 0.4 | 25 | . | . | 56*
CC[N+](CC)(CC)C/C(N)=N/O | 1 | 1 | 0 | 4 | -4 | 4
Cn1c(-c2ccccc2)cc2c3no[n+]([O-])c3ccc21 | 0.7 | 0.2 | 33 | 2 | -3 | 80*
CC(Oc1ccc(Cl)cc1Cl)C(=O)Nc1ccc2oc(-c3ccncc3)nc2c1 (configuration not stated) | 0.4 | 0.4 | 61* | -50 | 51 | 55*
CC(C)Cn1c(Br)nc2c1c(=O)n(CCC#N)c(=O)n2C | 1.1 | 1 | -8 | -4 | 4 | 1
Cc1cccc(C)c1NC(=O)N1C2CCCC1CC(NC(=O)C(C)(C)C)C2 (configuration not stated) | 0.8 | 1 | 18 | . | . | 1
COC(=O)CN(c1c(C)cccc1C)S(C)(=O)=O | 1 | 0.4 | 1 | . | . | 56*
CCC(C)[C@H](NC(=O)NCCCc1ccccc1)C(=O)OC (some centres not stated) | 0.9 | 0.8 | 5 | -60 | 60 | 19
Cc1ccc(CNC(=O)c2ccccc2NS(C)(=O)=O)cc1 | 0.5 | 0.4 | 54* | -1 | 2 | 55*
COc1cc(CNc2cc(C)ccc2C)cc(OC)c1OC | 0.2 | 0 | 82* | -10 | 8 | 98*
COc1ccc(/C=C(/C(=O)c2ccc(Cl)cc2Cl)n2cncn2)cc1 | 0.1 | 0.2 | 91* | 9 | -8 | 77*
SMILES | CYP2C9 activ | CYP2C19 activ | CYP2C9 inhib | sEH act | sEH inh | CYP2C19 inhib
CCC1CCCCN1C1Sc2ccc(C(=O)OC)cc2NC1=O (configuration not stated) | 0.9 | 0.7 | 12 | 4 | -6 | 34
CCC(=O)N(Cc1ccc(S(N)(=O)=O)cc1)C1CC(=O)N(c2ccc(OC)cc2)C1=O (configuration not stated) | 1 | 1.1 | 0 | -4 | 5 | -6
CC1CN(S(=O)(=O)c2ccc(NC(=O)c3ccco3)cc2)CC(C)O1 (configuration not stated) | 0.5 | 0.8 | 50 | -36 | 37 | 18
Cc1nc2c(cnn2-c2ccc(Cl)cc2)c(=O)n1-c1ccc(N2CCC(C)CC2)cc1 | 1 | 1.1 | 2 | 15 | -14 | -6
Cc1cccc(NC(=O)CCSc2nc(C)cc(C)n2)c1 | 2.7* | 0.5 | -169 | 9 | -8 | 52*
CCNC(=O)CN(CCc1ccccc1)S(C)(=O)=O | 0.8 | 0.3 | 18 | 12 | -14 | 72*
O=C(CCCc1nc(-c2ccccc2)no1)NCc1cccnc1 | 0.7 | 0.8 | 31 | . | . | 21
Cc1cc(NC(=O)Cn2c(C)nc3ccccc3c2=O)ccc1Br | 0.4 | 0.6 | 60* | 5 | -2 | 38
O=C(Nc1ncc([N+](=O)[O-])s1)C1CCN(S(=O)(=O)c2cnc[nH]2)CC1 | 0 | 0.5 | 97* | -7 | 4 | 48
CCCn1cc(SCC(=O)Nc2nnc(C)s2)c2ccccc21 | 0.4 | 0.7 | 63* | . | . | 29
CCn1c(CCCNC(=O)c2cccs2)nc2ccccc21 | 1.6 | 0.2 | -59 | -11 | 14 | 76*
CCC(C)NC(=O)CSc1nc2ccsc2c(=O)n1-c1ccc(OC)cc1 (configuration not stated) | 0.9 | 1 | 7 | 14 | -11 | 3
CCCCOc1ccc(C(=O)N2CC(C)OC(C)C2)cc1 (configuration not stated) | 1.3 | 0.9 | -31 | 9 | -11 | 6
CCCn1c(SCC(=O)N2CCN(c3ccccc3)CC2)nc2ccccc2c1=O | 0.1 | 0 | 93* | 13 | -14 | 97*
Cc1ccc2nc(NC(=O)C3CCCN(S(=O)(=O)c4cnc[nH]4)C3)sc2c1 (configuration not stated) | 0.5 | 0.7 | 51* | 5 | -5 | 26
COc1cc(CNC2CCCCCC2)cc(OC)c1 | 1 | 0.6 | -1 | -14 | 11 | 37
CC1=CC(C)(C)N(S(=O)(=O)c2ccc(C)cc2)c2cc(C)ccc21 | 0.6 | 0.6 | 43 | 19 | -26 | 43
O=C(CCCCCN1C(=O)c2ccccc2C1=O)Nc1ccc(F)cc1 | . | . | . | -43 | 44 | .
COc1ccc(OC)c(C(=O)COC(=O)C2CC3CCCC(C2)C3=O)c1 (configuration not stated) | 1.4 | 0.5 | -45 | 2 | -1 | 50*
Cc1ccc(NS(=O)(=O)c2cc(C(=O)O)ccc2Cl)cc1 | 0.7 | 0.8 | 29 | . | . | 23
Cn1c(COc2ccccc2)nnc1SCc1nc2ccccc2[nH]1 | 0.9 | 0.6 | 6 | -15 | 13 | 35
CCOC(=O)N1CCN(C(=O)CSCc2nc(-c3ccccc3F)oc2C)CC1 | 0.7 | 0.6 | 32 | 0 | 2 | 38
